GPR151 activ = activators of human GPR151, primary screen, cell-based, PathHunter beta-arrestin, luminescence. PathHunter beta-arrestin GPR151 cells. 1% of 650,000 active. activation, % at 11.2 µM; in the data active = activation above about 4.9%
TEAD-YAP block = TEAD-YAP interaction inhibition, primary screen, TEAD-YAP interaction inhibitor project, luminescence, HEK-TIYL cells; TEAD-Gal4/YAP UAS-luciferase luminescence; inhibition, % at 9.12 µM; 1.4% of 640,000 active; AID 1259422, 2018; in the data active = inhibition above about 32%
MITF inh = MITF inhibitors, primary screen, biochemical, AlphaScreen, human | AID 1259374, 2018 | 0.91% of 650,000 active | AlphaScreen MITF homodimerization, bead proximity signal | inhibition, % at 2.6 µM | Microphthalmia-associated transcription factor (Homo sapiens), O75030; in the data active = inhibition above about 50%
FBW7 act = FBW7 E3 ligase activators, primary screen, biochemical, AlphaScreen, human. AlphaScreen FBW7–phospho-cyclin E peptide binding, activator screen. normalized activity (activation), % at 26.1 µM. 0.13% of 650,000 active. AID 1259310, 2017; in the data active = normalized activity above about 1.9%;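 also: purified mutant Fbw7 with reduced substrate affinity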
Target sequence (Q969H0 whole entry, looked up): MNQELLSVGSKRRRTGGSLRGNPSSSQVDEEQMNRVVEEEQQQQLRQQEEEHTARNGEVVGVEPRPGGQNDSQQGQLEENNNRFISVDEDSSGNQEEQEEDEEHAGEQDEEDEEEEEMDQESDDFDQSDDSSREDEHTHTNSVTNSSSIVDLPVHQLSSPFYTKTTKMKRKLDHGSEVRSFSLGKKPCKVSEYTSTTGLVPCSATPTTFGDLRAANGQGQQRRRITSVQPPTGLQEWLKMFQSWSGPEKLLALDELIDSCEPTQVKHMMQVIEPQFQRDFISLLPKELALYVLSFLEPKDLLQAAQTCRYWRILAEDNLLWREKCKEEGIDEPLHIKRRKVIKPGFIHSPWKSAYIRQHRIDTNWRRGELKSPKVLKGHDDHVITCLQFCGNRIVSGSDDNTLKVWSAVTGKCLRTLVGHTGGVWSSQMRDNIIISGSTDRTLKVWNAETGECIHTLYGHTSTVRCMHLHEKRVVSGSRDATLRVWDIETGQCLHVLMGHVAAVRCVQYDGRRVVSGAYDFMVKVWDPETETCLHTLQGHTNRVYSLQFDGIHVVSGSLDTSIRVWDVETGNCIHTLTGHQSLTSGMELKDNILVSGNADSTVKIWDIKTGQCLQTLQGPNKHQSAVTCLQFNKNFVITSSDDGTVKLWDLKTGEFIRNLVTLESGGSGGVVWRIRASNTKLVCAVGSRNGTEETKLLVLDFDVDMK
MITF inh conf = MITF inhibitors, retest of hits, confirmation, biochemical, AlphaScreen, triplicate | shares compounds with MITF inh | AlphaScreen MITF homodimerization, biotin/His-MITF beads | inhibition, % at 2.6 µM | 16% of 4,700 active | AID 1259372, 2018;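 active = inhibition above a cutoff derived from the DMSO control wells, cut at about 28% in these data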;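 also: inhibitors lower the bead chemiluminescence by keeping MITF from dimerizing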
AlphaScreen DR = AlphaScreen optical interference compounds, dose response, counter-screen, biochemical, HTS | shares compounds with MITF inh | AID 1259373, 2018 | AlphaScreen optical interference counterscreen, cell-free | 6% of 480 active | IC50, µM; call rule not given here
AlphaScreen intf2 = AlphaScreen optical interference compounds, counter-screen for MITF inhibitor project, biochemical, triplicate. shares compounds with MITF inh. LysRS AlphaScreen counterscreen, signal interference. inhibition, % at 2.6 µM. 7.6% of 4,700 active;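 active = inhibition above a cutoff derived from the DMSO control wells, cut at about 30% in these data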
Of the large screens only hits and unclear results are named; the others gave an inactive call (follow-up assays come after a bar, where shown). Most compounds without a hit are left out; they make up all but 3.5% or so of the library.

CCN1CCN(CCOc2ccc(F)cc2)CC1	MITF inh 81 | MITF inh conf inactive | AlphaScreen intf2 inactive
c1ccc(CNc2ncc(-c3ccccc3)cn2)cc1	none
Cc1ccccc1NC(=O)Nc1ccnn1C1CCN(Cc2nc(C(C)C)cs2)CC1	none
CC(C)(C)OC(=O)N1CCC(Nc2nccc(-c3ccc(S(C)(=O)=O)cc3)n2)CC1	none
Nc1ncnc(N/N=C/c2cccnc2)c1[N+](=O)[O-]	none
N#Cc1ccccc1CNCc1ccc(Cl)cc1	MITF inh 52 | MITF inh conf inactive | AlphaScreen intf2 inactive
Cc1cnc(Nc2ccc(-n3ccnc3)cc2)nc1Nc1ccccc1	TEAD-YAP block 37, MITF inh 52 | MITF inh conf inactive | AlphaScreen intf2 inactive
COCCn1c2c(c(=O)[nH]c1=O)C(c1ccc(Cl)cc1)C1=C(N2)c2ccccc2C1=O (configuration not stated)	none
C=CCc1cc(Cl)ccc1OCCCN1CCN(C)CC1	MITF inh 79 | MITF inh conf inactive | AlphaScreen intf2 inactive
Cc1ccc(Nc2nc(-c3ccc(C)cc3)nc3ccccc23)cc1	none
Nc1nnnn1CC(=O)N/N=C/c1ccc(-c2ccccc2C(=O)O)o1	none
CCCNc1nc(Nc2cc(OC)c(OC)c(OC)c2)nc2c1ncn2CCN1CCCC1=O	none
CCCn1cc(NC(=O)c2cnn3c(C(F)(F)F)cc(-c4ccccc4)nc23)cn1	none
CCN(CC)CCN(C)Cc1cccc2ccccc12	MITF inh 66 | MITF inh conf inactive | AlphaScreen intf2 inactive
CCN1CCN(CCCCOc2ccc(CCC(C)=O)cc2)CC1	MITF inh 66 | MITF inh conf inactive | AlphaScreen intf2 inactive
Cc1nnc(SCC(=O)Nc2nc(-c3ccccc3)cs2)o1	none
C/C(=N\Nc1nc2ccccc2o1)c1ccccn1	MITF inh 55 | MITF inh conf inactive | AlphaScreen intf2 inactive
CCOc1ccc(CN(CCc2ccc3c(c2)OCO3)Cc2cccc3ccccc23)cc1	MITF inh 53 | MITF inh conf inactive | AlphaScreen intf2 inactive
COc1cccc(CN2CCCC(C(=O)N3CCc4ccccc4C3)C2)c1 (configuration not stated)	MITF inh 60 | MITF inh conf inactive | AlphaScreen intf2 inactive
Cc1cccc(N2NC(=O)/C(=C/c3ccc(-c4ccccc4[N+](=O)[O-])o3)C2=O)c1	none
Clc1ccc(Cl)c(OCCCCN2CCNCC2)c1	none
O=C(CCC1CCCC1)NCC1CCC2(CCN(C(=O)c3ccoc3)CC2)O1 (configuration not stated)	none
Cc1cc(NC(=O)CNCC2CCCO2)no1 (configuration not stated)	MITF inh 54 | MITF inh conf inactive | AlphaScreen intf2 inactive
CCc1ccc(CN2CCN(Cc3cccc(OC)c3OC)CC2)cc1	MITF inh 63.7 | MITF inh conf inactive | AlphaScreen intf2 inactive
N#Cc1c(N)nc(SCC(N)=O)c(C#N)c1-c1ccccc1Cl	MITF inh 85 | MITF inh conf inactive | AlphaScreen intf2 inactive
O=C(CSc1nc2[nH]ncc2c(=O)n1-c1ccc(Br)cc1)NCc1cccs1	MITF inh 54 | MITF inh conf inactive | AlphaScreen intf2 inactive
CC(=O)NC1(c2cccc(F)c2)CCN(CC(=O)Nc2ccccc2C(N)=O)CC1	none
COC(=O)c1c(NC(=O)c2cncc(Br)c2)sc2c1C(C(=O)OC)CC2 (configuration not stated)	none
CC(C)(C)OC(=O)COC(=O)/C=C/c1ccc(S(=O)(=O)N2CCCCCC2)cc1	none
COc1ccc(Br)cc1/C=N/NC(=O)c1ccc([N+](=O)[O-])cc1	none
Cc1ccc(/C(N)=N/OC(=O)Cc2cccc3ccccc23)cc1	none
COc1ccc(-c2ccc(OCCNS(=O)(=O)c3c(C)cc(C)cc3C)nn2)cc1	none
CCOc1ccc(C(=S)N2CCCC2)cc1	none
Cc1onc(-c2ccccc2)c1C(=O)Nc1cccc(C#N)c1	MITF inh 70 | MITF inh conf inactive | AlphaScreen intf2 inactive
O=C(CC1Nc2ccccc2NC1=O)Nc1cccc(Cl)c1 (configuration not stated)	MITF inh 65 | MITF inh conf inactive | AlphaScreen intf2 inactive
Cc1ccc(CSc2nnc(-c3ccncc3)n2CCCN(C)C)cc1	MITF inh 72 | MITF inh conf inactive | AlphaScreen intf2 inactive
CC(=O)c1ccc(N2CCN(Cc3ccccc3[N+](=O)[O-])CC2)cc1	MITF inh 51 | MITF inh conf inactive | AlphaScreen intf2 inactive
O=C(CN1CCCC1)Nc1ccccc1N1CCCCC1	MITF inh 62 | MITF inh conf inactive | AlphaScreen intf2 inactive
OCC1CCCN1c1cc(Nc2ccc(N3CCOCC3)cc2)ncn1 (configuration not stated)	none
COc1ccc(OC)c(CN2CCCC(C(=O)N3CCCCCC3)C2)c1 (configuration not stated)	MITF inh 93 | MITF inh conf inactive | AlphaScreen intf2 inactive
COC(=O)c1ccc(CN2CCN(Cc3nc4ccccc4[nH]3)CC2)o1	MITF inh 73.1 | MITF inh conf inactive | AlphaScreen intf2 inactive
O=C(NCC1Cc2cc(-c3cnccn3)ccc2O1)c1cccc(N2CCCC2=O)c1 (configuration not stated)	MITF inh 51.9 | MITF inh conf inactive | AlphaScreen intf2 inactive
O=C(O)Cc1ccc(N=Cc2cccc([N+](=O)[O-])c2O)cc1	MITF inh 94 | MITF inh conf inactive | AlphaScreen intf2 inactive
COc1ccccc1Nc1nc2nonc2nc1Nc1cccc(Br)c1	none
COc1ccc(-c2csc(N3N=C(C)C(N=Nc4ccc(C(N)=O)cc4)C3=O)n2)cc1 (configuration not stated)	none
COc1ccc(/C=N/NC(=O)c2cc(-c3cccc(OC)c3)n[nH]2)cc1	none
O=C(Nc1ccc(Cl)cc1)c1cc2ccccc2cc1NS(=O)(=O)c1ccccc1	TEAD-YAP block 53
CC(C(=O)O)N1C(=O)/C(=C/c2ccccc2F)SC1=S (configuration not stated)	none
COc1ccc(C2C=C(c3cccnc3)Nc3ncnn32)c(OC)c1OC (configuration not stated)	none

Screening data: PubChem, The Scripps Research Institute Molecular Screening Center
